# High-throughput results as filed in PubChem.
# DAX1 inh-1 = DAX1 (NR0B1) inhibitors, primary screen, cell-based, HEK293, Gal4-DAX1, luciferase luminescence | 340,000 tested, 0.99% active | inhibition, % at 6.75 µM | HEK293 Gal4-DAX1 luciferase reporter | Nuclear receptor subfamily 0 group B member 1 (Homo sapiens), P51843;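 active = inhibition above the mean over all tested compounds plus 3 SD, cut at about 4.2% in these data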;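 also: 0% = DAX1-transfected cells with DMSO and 100% = empty-vector control cells with DMSO; inhibition shows as a rise in luminescence from relieved DAX1 repression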
# Target sequence (P51843 207-470 limits assumed): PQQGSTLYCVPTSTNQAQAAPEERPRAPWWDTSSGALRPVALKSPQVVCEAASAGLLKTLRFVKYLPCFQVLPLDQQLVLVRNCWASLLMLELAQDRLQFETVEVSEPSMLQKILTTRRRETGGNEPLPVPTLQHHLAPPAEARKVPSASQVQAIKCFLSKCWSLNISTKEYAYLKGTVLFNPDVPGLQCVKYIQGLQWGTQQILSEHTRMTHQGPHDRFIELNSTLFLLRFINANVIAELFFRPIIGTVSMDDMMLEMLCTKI
# hgDAF12 agonist = H. glycines DAF-12 receptor agonists, primary screen, cell-based, luminescence, HEK293, GAL4 fusion, UAS-luciferase; 370,000 tested, 1.8% active; Nuclear hormone receptor DAF-12 (Heterodera glycines), GAL4 fusion; activation, % at 6.8 µM; HEK293 GAL4-hgDAF12 UAS-luciferase reporter, agonist luminescence; normalized to butyrate control;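 active = activation above a cutoff set at the mean of all screened compounds plus 3 SD, cut at about 10% in these data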;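 also: 0% = DMSO wells and 100% = sodium butyrate wells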
# ssDAF12 agonist = S. stercoralis DAF-12 nuclear receptor activators, primary screen, cell-based, luminescence, HEK293, GRIP1 co-expression, lit1-tk-luc | HEK293 ssDAF-12/GRIP1 lit1-tk-luc reporter; % of 3 µM dafachronic acid response | Nuclear hormone receptor DAF-12 (Strongyloides stercoralis) | AID 652126, 2013 | activation, % at 6.8 µM | 370,000 tested, 1% active;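 active = activation above the mean over all tested compounds plus 3 SD, cut at about 0.9% in these data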;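 also: 0% = DMSO-only wells and 100% = 3 µM delta7-dafachronic acid wells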
# Wee1 degr inh = Wee1 degradation inhibitors, primary screen, cell-based, HeLa, Wee1K328M-luciferase, luminescence | Wee1-like protein kinase (Homo sapiens), P30291 | HeLa Luc-Wee1K328M stability; 100% = proteasome inhibitor MG132 effect | reporter increase, % at 5 µM | 220,000 tested, 1.2% active | AID 1321, 2008;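 active = activation above the mean of all tested compounds plus 3 SD, set per screening run, cut at about 8.8% in these data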;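 also: cells exposed to compound for 20 h before luminescence read; 0% = DMSO alone and 100% = MG132 at 30 µM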
# hcDAF-12 act = H. contortus DAF-12 nuclear receptor activators, primary screen, cell-based, luminescence, HEK293, lit1-tk-luc reporter; HEK293 hcDAF-12 lit1-tk-luc reporter; 0% DMSO, 100% Δ7-dafachronic acid; activation, % at 6.8 µM; 370,000 tested, 1.4% active; AID 652067, 2013;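 active = activation above the mean of all tested compounds plus 3 SD, cut at about 5.5% in these data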;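 also: 100% = response to 3 µM Δ7-dafachronic acid high control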
# DAX1 inh-2 = DAX1 (NR0B1) inhibitors on StAR promoter, primary screen, cell-based, luminescence, SF-1 (NR5A1), full-length DAX-1 | 370,000 tested, 1.1% active | inhibition, % at 6.8 µM | HEK293T StAR-luciferase reporter, SF-1/DAX-1 repression relief;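 active = inhibition above the mean over all tested compounds plus 3 SD, cut at about 3.6% in these data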;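 also: 0% = DAX-1 cells with DMSO and 100% = cells lacking DAX-1 with DMSO; higher inhibition means more luminescence from relief of DAX-1 repression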
# Starred values were filed as active, the others as inactive; x = not tested or not shown. Sampled rows, rich in hits. Any-hit rate of the full collection: about 4.6%.
SMILES,DAX1 inh-1,hgDAF12 agonist,ssDAF12 agonist,Wee1 degr inh,hcDAF-12 act,DAX1 inh-2
CCCCNC(=S)N(CCN(CC)CC)Cc1cc2cc3c(cc2[nH]c1=O)OCCO3,4.3*,1.2,-0.7,x,-0.3,0.0
Cc1nc2nc(-c3ccccc3)nn2c(C)c1Cl,1.6,7.0,0.9*,-0.6,5.6*,1.9
COc1ccc(-c2csc(N3CCOCC3)n2)cc1OC,1.4,11.3*,-1.0,0.4,2.2,0.3
CCn1cc(C(=O)N2CCN(c3ccccc3OC)CC2)c2cc(OC)c(OC)cc2c1=O,4.4*,0.0,-1.7,-0.1,-1.0,-0.7
COc1ccc(C2C(CC(=O)O)=C(Nc3ccccc3)C(=O)N2c2ccccc2)cc1 (centres undefined),1.2,4.4,-0.7,-2.8,0.6,1.5
O=C(N(c1ccccn1)c1ccccn1)C12CC3CC(CC(Cl)(C3)C1)C2,1.3,-0.2,-2.1,2.6,6.2*,-0.3
O=C1NC(C2CC3C=CC2C3)Nc2ccccc21 (centres undefined),-0.2,2.0,-0.4,x,-1.8,0.5
NC(=O)c1c(-c2ccccc2)oc2ccc(O)cc12,-0.1,-1.7,-0.8,-3.5,-1.4,0.3
CN(C)[C@@H]1CCN(c2cccc3c2S(=O)(=O)N2CC[C@@H](C2)O3)C1,x,-0.8,-0.7,x,3.0,-0.6
Cc1cc(C)cc(OCC(O)CN2CC(C)OC(C)C2)c1 (centres undefined),6.5*,-0.7,-0.4,x,-0.5,0.5
C[C@@H]1CN([C@H](C)CO)C(=O)c2cc(Br)cnc2O[C@@H]1CN(C)C(=O)C1CCOCC1,0.8,-0.2,-1.0,x,0.2,0.6
O=C(CN1CCOc2ccccc21)NC1CCN(Cc2ccccc2)CC1,0.6,-1.6,0.4,-2.8,0.4,-0.6
Nc1nc(SCC(=O)O)[nH]c(=O)c1NC(=O)c1ccco1,0.6,1.7,-0.5,x,-0.3,1.8
CCOC(=O)C1=C[C@@H](CC)N(S(=O)(=O)c2ccc(C)cc2)[C@H]1c1cccs1,x,-2.5,-1.5,x,-2.5,-1.5
Cc1ccccc1NC(=O)Cc1c[nH]c2ccccc12,2.2,1.1,1.0*,x,3.6,0.4
S=C(NC1CCCCC1)N1CCCCC1,0.1,-0.9,-1.1,-0.1,0.0,-0.1
COc1ccc(CN2C(=O)CCCC2(C)c2nnnn2-c2c(C)cccc2C)cc1OC (centres undefined),x,-1.0,-1.6,x,-2.2,-1.2
O=C(Nc1cnn(C23CC4CC(CC(C4)C2)C3)c1)c1cc(-c2ccccc2)on1,-0.1,-1.2,-1.5,0.3,0.0,0.1
CCCc1c(C(=O)Nc2ccc(OC)cc2)cnn1-c1ccccc1,6.3*,3.2,-0.1,2.9,2.2,0.1
COc1ccc(-c2ccc(C(=O)NC3CCCCC3)c3occc23)c(C)c1,x,7.7,-1.5,x,-0.2,0.1
CC(C)C1C(=O)N(Cc2cn(CCC3OCCCO3)nn2)CCS(=O)(=O)N1Cc1ccc(-c2ccc(Cl)c(Cl)c2)cc1 (centres undefined),-1.2,-1.8,-1.5,x,-3.1,-0.6
CCCCNC(=O)c1nc(C2CCN(S(=O)(=O)c3ccc(F)c(F)c3)CC2)oc1-c1ccccc1,x,4.0,-1.2,x,-0.1,0.8
CCN1C[C@@H]2[C@@H]3C(=O)N(C)C(=O)[C@@H]3[C@](CC)(C1=O)N2C(=O)c1ccc(F)cc1,4.6*,1.6,-0.4,x,0.7,0.8
CCC(=O)N=c1sc2cc(F)cc(F)c2n1C,0.1,6.3,0.2,-1.3,6.1*,-0.7
CCc1ccc(NC(=O)c2[nH]c(C)c(C(C)=O)c2C)cc1,1.1,12.9*,-0.7,x,0.5,2.4
SMILES,DAX1 inh-1,hgDAF12 agonist,ssDAF12 agonist,Wee1 degr inh,hcDAF-12 act,DAX1 inh-2
O=C(CN1C(=O)c2ccccc2C1=O)OCC(=O)N1CCCCC1,-0.4,-2.1,-0.7,x,-1.7,-0.8
CN(c1cccnc1)c1ccc(NC(=O)Cc2c[nH]c3ccccc23)cc1Br,x,6.3,1.5*,x,6.5*,0.2
S=C(N/N=C/c1ccc(Br)cc1)N1CCCCC1,6.7*,9.8,1.2*,x,2.8,2.4
Cc1ccc(C2CCN(C(=S)NC(C)(C)C)C2)cc1 (centres undefined),5.6*,4.9,-0.9,-2.2,0.8,-0.5
COc1cccc(-c2cc(N3C(=O)Nc4ccccc4N3O)n[nH]2)c1,4.8*,-0.6,0.1,4.2,-0.4,-0.6
O=C(NNC(=O)c1c(O)c2ccccc2[nH]c1=O)c1ccccc1Br,0.1,0.9,0.9*,x,2.0,0.0
c1ccc(-c2nc3c4ccccc4ccn3c2CC2CCCCC2)cc1,x,6.0,0.5,x,5.6*,1.2
C[C@@H](C(=O)OCC(=O)c1ccccc1)N1C(=O)C2CCCCC2C1=O (some centres undefined),0.8,0.8,-0.5,x,0.6,0.6
CCOC(=O)c1sc(=NC(=O)c2ccc(OC(C)C)cc2)n(C)c1C,0.4,0.7,-1.7,-2.4,1.4,1.5
O=C(c1ccc(Oc2ccccc2)cc1)c1nc2c(n1O)CCCC2,0.7,1.6,1.2*,-2.3,-1.1,0.8
C=CCOC(=O)c1ccccc1C(=O)OCC1CO1 (centres undefined),1.6,-1.4,-1.4,x,0.2,-0.6
COC(=O)c1ccc(Cn2ccc3ccc(-c4ccc5ccn(Cc6ccc(OC)cc6)c5c4)cc32)cc1,x,0.9,-0.4,x,3.3,0.0
COC(=O)c1ccc(COc2ccc(C(C)(C)C)cc2)o1,0.9,5.2,-0.9,x,1.0,1.2
Cc1[nH]c(=O)[nH]c(=O)c1/C=N/NC(=O)[C@H](C)N,5.7*,-1.6,-0.3,4.2,5.1,0.0
Cc1cccc(C)c1NC(=O)C(c1ccccc1)n1c(=O)c(-c2cc3ccccc3[nH]2)nc2ccccc21 (centres undefined),x,0.9,0.2,x,2.8,0.5
O=C(Nc1ccc(F)cc1)OCc1cn(Cc2cccc(F)c2F)nn1,x,-0.1,-0.4,x,0.9,-1.1
CCOC(=O)c1cccc(NC(=O)CN(C)S(=O)(=O)c2ccc(Cl)s2)c1,x,0.2,-2.2,x,-0.8,-1.6
COc1ccccc1NC(=O)c1csc2c1CCCC2,0.1,3.6,-0.5,-0.1,-1.2,-0.2
CN(c1cccnc1)c1ccc(NC(=O)Cc2c[nH]c3ccccc23)cc1-c1ccc(F)c(F)c1,x,-1.8,0.8,x,3.5,-1.2
